HCMV inh – inhibitors of human cytomegalovirus. activity change, negative = inhibition, % at 57.5 µM. HFF cells, HCMV-luciferase reporter, 72 h; hits give low values. 4.5% of 410,000 active; in the data active = activity change below about -60%; inconclusive = no clear call, values can overlap the other calls; inactive = above about -39%
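Compounds were evaluated in HFFs infected with an HCMV luciferase reporter virus (MOI 1 PFU/cell). Luciferase in lysates collected 72 h post infection served as the replication measure.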
Sm TGR inh – inhibitors of Schistosoma mansoni thioredoxin glutathione reductase | Potency, µM (doses to about 114 µM), hits mostly inhibitors | Q962Y6 | purified TGR, DTNB reduction, TNB absorbance 405 nm | 3% of 360,000 active; note: nearly all actives have a fitted effect of over 60% in size
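First, TGR (20 nM dispensed) and NADPH were mixed with compound. Second, a 15 min room-temperature incubation followed. Third, further NADPH and then DTNB were added to start the reaction. Finally, TNB absorbance was monitored kinetically.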
Pf growth 96h – inhibits malaria parasite growth, 96 h; P. falciparum luciferase reporter growth, 96 h; Potency, µM (series often up to 28.7 µM), usual class: inhibitors; 6.9% of 320,000 active; AID 504834
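96 h incubation, 37 C, 5% CO2, of luciferase-reporter P. falciparum-infected RBCs (2% hematocrit, 0.05% parasitemia final) with test compounds; endpoint luminescence.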
Pf growth 48h – inhibits P. falciparum growth in the first generation, 48 h; AID 504832; Potency, µM (doses to about 28.7 µM), hits mostly inhibitors; P. falciparum luciferase growth in erythrocytes, 48 h; 5.9% of 310,000 active
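Luciferase-expressing parasites in RBCs, 2% Hct / 0.1% parasitemia final; RPMI 1640 + 0.5% Albumax; 37 C, 5% CO2, one generation; luminescence read-out, lower signal = inhibition.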
FBPA Giardia inh – inhibitors of Giardia lamblia fructose-1,6-bisphosphate aldolase; A8B2U2; purified Giardia FBPA; Potency, µM (doses to about 59.6 µM), most hits filed as inhibitors; 0.71% of 290,000 active; AID 2451; note: nearly all actives have a fitted effect of over 55% in size
Target sequence (A8B2U2 whole entry, looked up): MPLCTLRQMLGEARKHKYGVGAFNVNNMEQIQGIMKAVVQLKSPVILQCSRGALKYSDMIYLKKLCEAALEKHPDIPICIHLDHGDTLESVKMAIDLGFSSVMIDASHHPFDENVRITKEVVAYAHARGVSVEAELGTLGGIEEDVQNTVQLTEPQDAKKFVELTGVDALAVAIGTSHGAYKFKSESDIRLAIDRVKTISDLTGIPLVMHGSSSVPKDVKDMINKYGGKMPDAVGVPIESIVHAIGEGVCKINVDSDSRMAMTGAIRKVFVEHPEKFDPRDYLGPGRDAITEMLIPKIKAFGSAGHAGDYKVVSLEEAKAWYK
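Giardia FBPA (40 nM reagent) was preincubated 10 min at RT with compound (up to 57.5 uM final), then substrate plus GAPDH/TPI/NAD/arsenate coupling system with diaphorase/resazurin was added; resorufin fluorescence (525/598 nm) was read after 20 min.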
Hits are given with their value; [ ] = dose if it differs, or a comment. An excerpt weighted towards active compounds, which were near 14% of everything screened. Unless noted, calls come from the whole dose curve; as a rule, active = well fitted curve in the direction sought with a large enough effect; inconclusive = small, poorly fitted or top-dose-only effect, or another doubt; inactive = no such curve, though single readings can be large; an effect the other way counts as inactive or inconclusive.

For COc1cc(NC(=O)c2ccccc2)c(OC)cc1NC(=O)CN1C(=O)NC2(CCCCC2C)C1=O (centres undefined) the results were HCMV inh inactive, Sm TGR inh inactive, Pf growth 96h inconclusive and Pf growth 48h inconclusive.
Cc1c(C(=O)Nc2ccncc2)sc2nc(-c3ccc(F)cc3)cn12 was read as HCMV inh inconclusive, Sm TGR inh inactive, Pf growth 96h 2.3µM, Pf growth 48h 2.3µM and FBPA Giardia inh inactive.
Screening Cc1ccc(CSCCNS(=O)(=O)c2ccccc2)cc1 returned HCMV inh inconclusive, Sm TGR inh inactive, Pf growth 96h 1.47µM, Pf growth 48h inactive and FBPA Giardia inh inactive.
Screening CCSc1nc2sccc2c(=O)n1-c1ccccc1 returned HCMV inh inactive, Sm TGR inh inactive, Pf growth 96h inactive, Pf growth 48h inactive and FBPA Giardia inh inactive.
`O=C(Oc1c(Cl)cc(Cl)c2cccnc12)c1ccco1` gave HCMV inh -102, Sm TGR inh inactive, Pf growth 48h inconclusive and FBPA Giardia inh inactive.
`O=C(Nc1ccccc1N1CCCC1)C1CCN(C(=O)c2ccc(Cl)cc2)CC1` gave HCMV inh inactive, Sm TGR inh inactive, Pf growth 96h inconclusive and Pf growth 48h inconclusive.
Screening CN(CC(=O)Nc1ccccc1Br)C(=O)CN1CCN(c2ccccc2Cl)CC1 returned HCMV inh inactive, Sm TGR inh inactive, Pf growth 96h inconclusive and Pf growth 48h inconclusive.
`Cc1ccc(S(=O)(=O)NC(=O)NCc2ccc(F)cc2)cc1` gave HCMV inh inactive, Pf growth 96h 4.15µM, Pf growth 48h inactive and FBPA Giardia inh inactive.
O=C(CSc1ncc(-c2ccc(F)cc2)n1Cc1ccco1)Nc1nccs1 was read as HCMV inh inactive, Sm TGR inh inactive and FBPA Giardia inh inactive.
For CC(C)=CCC/C(C)=C/CO the results were Pf growth 96h inactive, Pf growth 48h inactive and FBPA Giardia inh inactive.
`O=C(c1ccccc1)N1CCN(c2ncnc3c(-c4ccccc4)nsc23)CC1` gave HCMV inh inactive, Sm TGR inh inactive, Pf growth 96h inactive, Pf growth 48h inactive and FBPA Giardia inh inactive.
Screening CCCn1c(=O)c(C(=O)Nc2ncccc2O)c(O)c2ccccc21 returned HCMV inh inactive, Sm TGR inh inactive, Pf growth 96h inactive, Pf growth 48h inactive and FBPA Giardia inh inconclusive.
CCOc1ccccc1-n1nnnc1SCC(=O)NC(=O)Cc1ccccc1 was read as HCMV inh inactive, Sm TGR inh 20µM, Pf growth 96h inactive and Pf growth 48h inconclusive.
CC(C)Cn1c(N)c(C(=O)CSc2nnc(-c3ccco3)n2C)c(=O)n(C)c1=O was read as HCMV inh inactive, Sm TGR inh inactive, Pf growth 96h 1.31µM and Pf growth 48h 5.22µM.
`O=C1c2ccccc2NC(c2cccc(O)c2)N1Cc1ccco1` (centres undefined) gave HCMV inh inactive, Sm TGR inh 31.6µM, Pf growth 96h inconclusive, Pf growth 48h inactive and FBPA Giardia inh inactive.
Nc1ccccc1C(=O)NCc1ccco1 was read as HCMV inh inactive, Sm TGR inh inconclusive, Pf growth 96h inactive, Pf growth 48h inactive and FBPA Giardia inh inactive.
CCC(c1nnnn1Cc1ccco1)N1CCN(c2cc(Cl)ccc2C)CC1 (centres undefined) was read as HCMV inh inactive, Sm TGR inh inactive, Pf growth 96h 1.47µM, Pf growth 48h inconclusive and FBPA Giardia inh inactive.
Cc1ccc2nc(Cl)c(C3CC(c4ccco4)=NN3S(C)(=O)=O)cc2c1 (centres undefined) was read as HCMV inh inactive, Sm TGR inh 14µM, Pf growth 96h inconclusive, Pf growth 48h inconclusive and FBPA Giardia inh inactive.
`O=c1[nH]c2cc3c(cc2cc1CN(CCCO)Cc1nnnn1Cc1ccc(F)cc1)OCO3` gave HCMV inh inactive, Sm TGR inh inactive, Pf growth 96h inactive, Pf growth 48h inactive and FBPA Giardia inh inactive.
COc1ccc(CCNC(=O)C2CCCN(c3ncccn3)C2)cc1 (centres undefined) was read as HCMV inh -69.4, Sm TGR inh inactive, Pf growth 96h inactive, Pf growth 48h inactive and FBPA Giardia inh inactive.
CCOC(=O)CSC1=Nc2ccccc2C2=NC(CC(=O)NCc3ccc4c(c3)OCO4)C(=O)N12 (centres undefined) was read as HCMV inh inactive, Sm TGR inh inactive, Pf growth 96h inactive, Pf growth 48h 4.1µM and FBPA Giardia inh inactive.
Screening Cc1cc(-c2ccc(C(C)C)c(S(=O)(=O)N3CCC(C)CC3)c2)on1 returned HCMV inh inactive, Sm TGR inh inactive, Pf growth 96h inconclusive, Pf growth 48h 12µM and FBPA Giardia inh inactive.
`CCc1nc(C)cn1S(=O)(=O)c1cc(C)c(OC)c(C)c1C` gave HCMV inh -76, Sm TGR inh inactive, Pf growth 96h inactive and FBPA Giardia inh inactive.
Screening Cc1ccc(Cl)cc1N1CCN(C(=O)CN(C2CCCCC2)S(C)(=O)=O)CC1 returned HCMV inh inactive, Sm TGR inh inactive, Pf growth 96h 10µM, Pf growth 48h inconclusive and FBPA Giardia inh inactive.
N#Cc1cccc(C#N)c1NCC1CCCO1 (centres undefined) was read as HCMV inh inactive, Sm TGR inh inactive, Pf growth 96h inactive, Pf growth 48h inactive[0.00184 µM] and FBPA Giardia inh inactive.
For CCOC(=O)C1CCCN(C(=O)c2[nH]c3ccc(OC)cc3c2C)C1 (centres undefined) the results were HCMV inh inactive, Sm TGR inh inconclusive, Pf growth 96h inactive and FBPA Giardia inh inactive.
`COc1cccc(N2CCN(C(=O)C3CCCN(S(=O)(=O)c4ccc(Br)s4)C3)CC2)c1` (centres undefined) gave HCMV inh inactive and Sm TGR inh inactive.
CN(C(=O)c1ccccc1Cl)C1CCCCC1 was read as HCMV inh inactive, Sm TGR inh inactive, Pf growth 48h inactive and FBPA Giardia inh inactive.
Screening CCOC(=O)C1CCN(C(=O)c2c(C)oc3c2C(=O)c2ccccc2C3=O)CC1 returned HCMV inh inactive, Sm TGR inh inactive, Pf growth 96h 0.294µM, Pf growth 48h 0.415µM and FBPA Giardia inh inconclusive.
CC(=O)Nc1cccc(NC(=O)c2csc(C)c2)c1 was read as HCMV inh inactive, Sm TGR inh inactive, Pf growth 96h inconclusive and Pf growth 48h inactive.
For NC(=O)[C@H]1CC2(CC(c3cccc(NC(=O)COc4ccc(Cl)cc4)c3)=NO2)CN1C(=O)c1ccc(Cl)cc1 (some centres undefined) the results were HCMV inh inconclusive, Sm TGR inh inactive, Pf growth 96h inconclusive, Pf growth 48h 13µM and FBPA Giardia inh inactive.
`CC(=O)Nc1c([N+](=O)[O-])cc2c3c(cccc13)CC2` gave HCMV inh inactive.
`COc1cc(C2C(C#N)=C(N)N(c3sc4c(c3C#N)CCCC4)C3=C2C(=O)CC(C)(C)C3)cc(OC)c1OC` (centres undefined) gave Sm TGR inh inactive, Pf growth 96h 11.7µM, Pf growth 48h inconclusive and FBPA Giardia inh inactive.
Screening Cc1cccc(N2C(=O)CC(Sc3nc(C)cc(C)n3)C2=O)c1 (centres undefined) returned HCMV inh inactive, Sm TGR inh inactive, Pf growth 96h inconclusive and FBPA Giardia inh inactive.
For N#C/C(=C(/O)c1ccc(Cl)cc1)c1nc2ccccc2[nH]1 the results were HCMV inh inactive, Sm TGR inh inactive, Pf growth 96h inactive, Pf growth 48h inactive and FBPA Giardia inh inactive.
`CN1CCN(CCCc2c3c(cc4c2CCC4)CCC3)CC1` gave HCMV inh inactive, Sm TGR inh inactive, Pf growth 96h inactive, Pf growth 48h inactive and FBPA Giardia inh inactive.

High-throughput results deposited in PubChem by National Center for Advancing Translational Sciences (NCATS).
